Sampled rows, rich in hits. Any-hit rate of the full collection: about 3.1%.
IL-2 act: IL-2 activation; IL-2 activation reporter assay, cell-based qHTS; stimulated with anti-CD3/CD4/CD28 beads; in transgenic mouse T cells; activation, % (series mostly up to about 46 µM); 0.065% of 360,000 active; AID 652025; in the data active = activation above about 50%; inconclusive = mostly about 30% to 49%
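First, unstimulated transgenic mouse T cells were exposed to compound for 60 min. Next, anti-CD3/anti-CD4-coated beads with anti-CD28 were added. Finally, after 18 h at 37 degrees C, EGFP and DsRed were imaged.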
ELG1 repair inh: ELG1-dependent DNA repair inhibition; HEK293T ELG1-luciferase reporter, luminescence, 16 h; DNA damage induced by 5-fluorouridine; Potency, µM (titrated, usually from 46.1 µM), usual class: inhibitors; 2.3% of 330,000 active; also: nearly all actives have a fitted effect of over 55% in size
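Luminescence from the luciferase reporter, measured 30 min after ONE-Glo reagent at room temperature, was the read-out. Beforehand, 2,000 cells per well were exposed for 16 hr at 37 °C to 5-fluorouridine together with compound or vehicle.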
BRCA1 expr up: activators of BRCA1 expression; MCF7-BRCA1-FFLuc reporter, luminescence, 48 h; response scale: scaled: vehicle 0%, 10 µM genistein 100%; Potency, µM (top dose mostly 46.1 µM), hits mostly activators; 1.1% of 380,000 active; AID 624202; also: nearly all actives have a fitted effect of over 80% in size
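Using MCF7 cells harboring a BRCA1 firefly luciferase reporter, plated 2 h before compound pinning, the screen measured luminescence after 48 h incubation. Responses were normalized to DMSO and 10 microM genistein, then fitted for concentration-effect.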
Nrf2 activator: activators of Nrf2 (ARE) signaling; AREc32 ARE-luciferase reporter (MCF7-derived line), luminescence, 24 h; Potency, µM (doses to about 46.1 µM), hits mostly activators; 0.31% of 410,000 active; AID 624171; also: nearly all actives have a fitted effect of over 65% in size
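Cells of the AREc32 ARE-luciferase line are plated in OPTI-MEM containing 5% FBS and left overnight at 37 deg C. Compounds are pinned in, incubation continues 24 hr, and firefly luciferase signal is then measured.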
Large screens that a line does not name were inactive. Unless noted, calls follow the shape of the dose curve; as a rule, active = well fitted curve in the direction sought with a large enough effect; inconclusive = small, poorly fitted or top-dose-only effect, or another doubt; inactive = no such curve, though single readings can be large; an effect the other way counts as inactive or inconclusive.

CCOc1ccccc1CNC(=O)CCn1c(=O)c2cccn2c2ccc(F)cc21	none (no result: IL-2 act, ELG1 repair inh, BRCA1 expr up)
CCOC(=O)c1c(C)[nH]c(C(=O)OCC(=O)N2c3ccccc3CC2C)c1C (centres undefined)	ELG1 repair inh inconclusive
N/C(=N\OC(=O)c1ccccc1)c1ccncc1	ELG1 repair inh inconclusive
COc1ccccc1N1CCN(c2nc(C)nc3c2oc2ccccc23)CC1	ELG1 repair inh inconclusive
COc1ccc(-c2nnc(SCC(=O)Nc3cc(OC)ccc3OC)nc2-c2ccc(OC)cc2)cc1	none (no result: IL-2 act, ELG1 repair inh, BRCA1 expr up)
COCCNC(=O)c1c(C)oc2nc(C)nc(N3CCOCC3)c12	none (no result: IL-2 act, ELG1 repair inh, BRCA1 expr up)
Cc1nc2ccccc2n1CCc1nc2c3ccccc3nc(SCc3ccc(C#N)cc3)n2n1	none (no result: IL-2 act, ELG1 repair inh, BRCA1 expr up)
Cn1c(NCCCO)nc2c1c(=O)n(Cc1cccc(F)c1)c(=O)n2C	none (no result: IL-2 act, ELG1 repair inh, BRCA1 expr up)
C[C@H]1O[C@@H](O[C@H]2[C@@H](O)C[C@H](O[C@H]3[C@@H](O)C[C@H](O[C@H]4CC[C@@]5(C)[C@H](CC[C@@H]6[C@@H]5C[C@@H](O)[C@]5(C)[C@@H](C7=CC(=O)OC7)CC[C@]65O)C4)O[C@@H]3C)O[C@@H]2C)C[C@H](O)[C@@H]1O	ELG1 repair inh 0.16µM
COc1cc(NC(=O)c2c(OC)cccc2OC)ccc1NC(=O)c1cc2ccccc2o1	ELG1 repair inh inconclusive, BRCA1 expr up 11µM
CCOC(=O)N1CCC(NC(=O)c2cnn(-c3ccc(F)cc3)c2-n2cccc2)CC1	none (no result: IL-2 act, ELG1 repair inh)
N/C(=N\OC(=O)c1ccc(F)cc1)c1ccccc1	ELG1 repair inh inconclusive, Nrf2 activator inconclusive
COc1ccc(C(=O)C2CCCN(C(=O)COc3ccc(C(C)=O)cc3)C2)cc1F (centres undefined)	ELG1 repair inh 15µM
COc1cccc(/C=N/NC(=O)c2cccc(N3CCCC3=O)c2)c1	ELG1 repair inh inconclusive, BRCA1 expr up 8.9µM
COC(=O)c1cn(-c2nc3ccccc3s2)nn1	none (no result: ELG1 repair inh)
CN(c1ccccc1)S(=O)(=O)c1cccc(NC(=O)c2ccc(Cl)c([N+](=O)[O-])c2)c1	ELG1 repair inh 21µM
CN(C)c1ccc(C(CNC(=O)c2cccs2)N(C)C)cc1 (centres undefined)	BRCA1 expr up 13µM
CC(=O)COC(=O)C1CCN(S(=O)(=O)c2cc([N+](=O)[O-])ccc2Cl)CC1	Nrf2 activator 14.1µM
COc1cc(SC)ccc1C(=O)Nc1ccc(OCC(=O)N2CCOCC2)cc1	ELG1 repair inh inconclusive
Clc1ccccc1C=NNc1ccccn1	Nrf2 activator inconclusive (no result: ELG1 repair inh)
COc1ccc(NC(=O)CSc2nc3ccccc3n2CC(=O)N(C)C2CCCCC2)cc1	none (no result: IL-2 act, ELG1 repair inh, BRCA1 expr up)
Cc1ccc(-c2nnc(SCC(=O)c3ccc(Cl)cc3)n2-c2ccccc2)cc1	none (no result: IL-2 act, ELG1 repair inh, BRCA1 expr up)
Cc1cc(C)c2c(CC(=O)Nc3ccc(S(=O)(=O)N4CCCC(C)C4)cc3)coc2c1 (centres undefined)	none (no result: IL-2 act, ELG1 repair inh, BRCA1 expr up)
CCN1C(=O)C(Cc2nc3ccccc3c(=O)n2C)c2cc(C)ccc21 (centres undefined)	none (no result: IL-2 act, ELG1 repair inh, BRCA1 expr up)
N#CC1=C(N)N2C(=C(C#N)C1c1ccccc1)Sc1ccccc12 (centres undefined)	none (no result: IL-2 act, BRCA1 expr up, Nrf2 activator)
O=C(NCCc1ccc(Cl)cc1)c1ccc(Br)s1	ELG1 repair inh inconclusive, BRCA1 expr up 3.5µM
NC(=O)c1ccc2c(=O)n3c(-c4cc(Cl)c(N)c(Cl)c4)csc3nc2c1	ELG1 repair inh 10µM
Cc1cc(C)nc(SC2=CS(=O)(=O)c3ccccc32)n1	ELG1 repair inh inconclusive, Nrf2 activator inconclusive
O=C(Nc1nnc(-c2ccco2)s1)C1CC1	ELG1 repair inh inconclusive, Nrf2 activator 11µM
COc1ccc(-c2cc(C(C)=O)c(C)n2CCC(=O)NCc2ccc(F)cc2)cc1	none (no result: IL-2 act, ELG1 repair inh, BRCA1 expr up)
CC(=O)Nc1ccc(NC(=O)COC(=O)c2c3c(nc4ccccc24)CCN(Cc2ccccc2)C3)cc1	ELG1 repair inh 2.3µM
Cc1ccc(/C(N)=N/OC(=O)c2cccc(F)c2)cc1	ELG1 repair inh inconclusive, Nrf2 activator 11µM
CCOC(=O)C1=C(COC(=O)CCOc2ccc(C)cc2)NC(=O)NC1C (centres undefined)	ELG1 repair inh 25.9µM, Nrf2 activator inconclusive
CCn1c(COc2ccccc2C)nc2ccccc21	ELG1 repair inh inconclusive, BRCA1 expr up 7.9µM
Cc1snc(SCC(=O)c2ccc(Cl)cc2)c1C#N	ELG1 repair inh inconclusive
CCN(CC)S(=O)(=O)c1cc(NC(=O)COc2ccc(C#N)cc2OC)ccc1C	ELG1 repair inh 13µM
NC(=O)c1c(N)[nH]c(C(=O)c2ccccc2)c1-c1ccccc1Br	none (no result: ELG1 repair inh)
c1ccc(-c2nnc(N3CCN(c4ccccn4)CC3)c3ccccc23)cc1	ELG1 repair inh 13µM
Cc1occc1C(=O)NNC(=O)c1ccccc1C(=O)O	ELG1 repair inh inconclusive, BRCA1 expr up 10µM
CNC(=S)N(CCc1cccc(C)c1)Cc1cc2cc(OC)c(OC)cc2[nH]c1=O	ELG1 repair inh 13µM
O=C(O)c1ccc(COc2ccc([N+](=O)[O-])cc2Cl)cc1	BRCA1 expr up 12.6µM (no result: ELG1 repair inh)
O=C(NC1CCN(Cc2ccc(Cl)cc2Cl)CC1)c1ccccc1	ELG1 repair inh 13µM
Cc1nc(N2CCN(C(=O)c3ccco3)CC2)c2c3c(sc2n1)CC(C)CC3 (centres undefined)	ELG1 repair inh inconclusive
COc1ccc(C(=O)c2oc3ccc(OC)cc3c2N)cc1	ELG1 repair inh inconclusive, BRCA1 expr up 5.01µM
CC(=O)Nc1ccc(NC(=O)c2cc(-c3cc(C)cc(C)c3O)n[nH]2)cc1	ELG1 repair inh 23µM
CCC[n+]1c2ccccc2cc2ccccc21	ELG1 repair inh 23µM
O=C(Nc1cccc(Cl)c1)c1cnc[nH]1	ELG1 repair inh inconclusive, BRCA1 expr up 7.9µM
CN(C)c1ccc(NC(=O)COC(=O)CNC(=O)c2cccs2)cc1	none
Clc1ccc2c(NCc3ccccn3)ncnc2c1	Nrf2 activator 6.3µM
O=C(COC(=O)c1cc([N+](=O)[O-])ccc1NCCO)c1ccc(Cl)cc1	ELG1 repair inh inconclusive
Cc1nn(S(=O)(=O)c2ccc(C(C)(C)C)cc2)c(C)c1S(=O)(=O)N1CCC(C)CC1	none (no result: IL-2 act, ELG1 repair inh)
O=C(Nc1ccc(Cl)cc1)N1CC=CCC1	ELG1 repair inh inconclusive, BRCA1 expr up 7.9µM
CCOCCCNC(=S)N(Cc1ccco1)Cc1cc2cc3c(cc2[nH]c1=O)OCCO3	ELG1 repair inh inconclusive
O=C(NC1CCCCC1)c1cc(-c2cccc(Cl)c2)on1	ELG1 repair inh inconclusive, BRCA1 expr up 4.47µM
COc1ccc(Cc2noc(CN3CCCC(C(=O)c4cccs4)C3)n2)cc1OC (centres undefined)	ELG1 repair inh 18µM
OCCNc1ncnc2ccc(Br)cc12	ELG1 repair inh 9.2µM
Brc1ccc(/C=N/Nc2ccccn2)cc1	ELG1 repair inh inconclusive, Nrf2 activator 12.6µM
N/C(=C\c1ccccc1)c1ccncc1	none (no result: IL-2 act, ELG1 repair inh, Nrf2 activator)
CC(=O)c1cccc(NC(=O)c2cc(C(C)C)on2)c1	ELG1 repair inh inconclusive, BRCA1 expr up 3.2µM
CC(C)n1c(=O)c2oc3ccccc3c2n(CC(=O)Nc2ccccc2Cl)c1=O	none (no result: IL-2 act, ELG1 repair inh, BRCA1 expr up)
O=C(NNc1c([N+](=O)[O-])cc(C(F)(F)F)cc1[N+](=O)[O-])c1ccco1	ELG1 repair inh 18µM
C[n+]1ccc(/C=C/c2c[nH]c3ccc(F)cc23)cc1	IL-2 act 95, ELG1 repair inh inconclusive
Cc1cc([N+](=O)[O-])ccc1NC(=O)c1csc(C)c1C	ELG1 repair inh inconclusive, BRCA1 expr up 5µM
CCOC(=O)C1=C(C)NC(C)=C(C(=O)OCC)C1C(=O)OCC(=O)NCc1ccccc1OC	ELG1 repair inh 11.6µM
COc1ccc(CN2CCN(S(=O)(=O)c3ccc(F)cc3)CC2)cc1OC	ELG1 repair inh 13µM
COc1ccc(S(=O)(=O)NCCc2nnc3ccc(SCC(=O)Nc4ccc(C(F)(F)F)cc4)nn23)cc1	none (no result: IL-2 act, ELG1 repair inh, BRCA1 expr up)
COc1ccc(C2=NC3(CCCCCC3)N(CC(=O)Nc3cccc(Cl)c3)C2=O)cc1	none (no result: IL-2 act, ELG1 repair inh, BRCA1 expr up)
Cc1cnc(NC(=O)c2sc(Nc3ccccc3)nc2N)o1	ELG1 repair inh inconclusive, BRCA1 expr up 13µM

Bioassay records as filed in PubChem.
